From PubChem BioAssay (NCI)
This is part of a sample that, as a whole, favours compounds with a hit. Of some 83,000 tested, about 20% had one in any assay.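 In brief: 96-well plates, 48 h treatment, single concentration, percent growth endpoint.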 Activity calls are given as the source filed them. The calls were made as follows: active = growth percent below 10; inactive = the rest.

Experiments:
Experiment in all cases: NCI-60 one-dose screen, 48 h (100 = growth as untreated, 0 = no growth, -100 = all killed)
SK-MEL-2 melanoma = conditions: 10 µM unless noted
EKVX NSCLC = conditions: 10 µM
SN12C renal = conditions: 10 µM unless noted
UO-31 renal = conditions: 10 µM unless noted
TK-10 renal = conditions: 10 µM unless noted
ACHN renal = conditions: 10 µM unless noted
CAKI-1 renal = conditions: 10 µM unless noted
A498 renal = conditions: 10 µM unless noted
CCRF-CEM leukemia = conditions: 10 µM
MOLT-4 leukemia = conditions: 10 µM unless noted
RPMI-8226 leukemia = conditions: 10 µM unless noted
OVCAR-8 ovarian = conditions: 10 µM unless noted
OVCAR-5 ovarian = conditions: 10 µM unless noted
OVCAR-4 ovarian = conditions: 10 µM unless noted
SK-OV-3 ovarian = conditions: 10 µM unless noted
OVCAR-3 ovarian = conditions: 10 µM unless noted
HS 578T breast = conditions: 10 µM unless noted
NCI/ADR-RES ovarian = conditions: 10 µM unless noted
IGROV1 ovarian = conditions: 10 µM unless noted

Measured: growth

COc1cc(/C=C/C(=O)c2ccc(F)cc2)ccc1OCCCCOc1cc2c(cc1OC)C(=O)N1CCCC1C=N2 (configuration not stated)
inactive: SK-OV-3 ovarian 10.7% | NCI/ADR-RES ovarian 27.1%
active: SK-MEL-2 melanoma -24.6% | EKVX NSCLC 8.29% | SN12C renal -48.1% | UO-31 renal -63% | TK-10 renal -16.9% | ACHN renal -85.9% | CAKI-1 renal -14.2% | A498 renal 7.77% | CCRF-CEM leukemia -30.3% | MOLT-4 leukemia -19.4% | RPMI-8226 leukemia -27.4% | OVCAR-8 ovarian 8.79% | OVCAR-5 ovarian -4.68% | OVCAR-4 ovarian -11% | OVCAR-3 ovarian -28.8% | HS 578T breast 6.29%

COc1cccc(CNC(=O)c2cccc(C3CC(=O)c4c(cc(OC)c(OC)c4OC)O3)c2)c1 (configuration not stated)
inactive: SK-MEL-2 melanoma 38.5% | EKVX NSCLC 72.4% | SN12C renal 72.7% | UO-31 renal 51.6% | TK-10 renal 87.7% | ACHN renal 47.9% | CAKI-1 renal 77.3% | A498 renal 81.7% | CCRF-CEM leukemia 13.3% | MOLT-4 leukemia 67% | RPMI-8226 leukemia 32.9% | OVCAR-8 ovarian 67.1% | OVCAR-5 ovarian 89.1% | OVCAR-4 ovarian 78.3% | SK-OV-3 ovarian 81.7% | IGROV1 ovarian 46.5% | OVCAR-3 ovarian 12.6% | HS 578T breast 102% | NCI/ADR-RES ovarian 41.7%

COc1ccc(-c2cc(C#N)c(NNC(C)=O)[nH]2)cc1
active: CCRF-CEM leukemia -0.558%
inactive: SK-MEL-2 melanoma 102% | EKVX NSCLC 112% | SN12C renal 113% | UO-31 renal 96.2% | TK-10 renal 95.7% | ACHN renal 103% | CAKI-1 renal 107% | A498 renal 123% | MOLT-4 leukemia 46% | RPMI-8226 leukemia 123% | OVCAR-8 ovarian 110% | OVCAR-5 ovarian 94.7% | OVCAR-4 ovarian 68.8% | SK-OV-3 ovarian 179% | IGROV1 ovarian 101% | OVCAR-3 ovarian 104% | HS 578T breast 107% | NCI/ADR-RES ovarian 109%

COc1ccc(NC(=O)/C=C(C)/C=C/C=C(C)/C=C/C2=C(C)CCCC2(C)C)cc1
inactive: SK-MEL-2 melanoma 61.6% | EKVX NSCLC 82.7% | SN12C renal 65.9% | UO-31 renal 53% | TK-10 renal 61.6% | ACHN renal 54% | CAKI-1 renal 66.6% | A498 renal 91.1% | CCRF-CEM leukemia 60.6% | MOLT-4 leukemia 76.1% | RPMI-8226 leukemia 43.9% | OVCAR-8 ovarian 37% | OVCAR-5 ovarian 94.8% | OVCAR-4 ovarian 80.1% | SK-OV-3 ovarian 86.2% | OVCAR-3 ovarian 66.5% | HS 578T breast 87.9% | NCI/ADR-RES ovarian 80.1%

Cc1ccc(C(=O)Nc2ccc(CN3CCN(C)CC3)c(C(F)(F)F)c2)cc1C#Cc1cnc(N)c2ccc(C#N)cc12
active: ACHN renal 9.19% | CCRF-CEM leukemia 7.71% | MOLT-4 leukemia -8.2% | SK-OV-3 ovarian 2.3%
inactive: SK-MEL-2 melanoma 25.1% | EKVX NSCLC 53.4% | SN12C renal 24.1% | UO-31 renal 14.3% | TK-10 renal 52.7% | CAKI-1 renal 33.6% | A498 renal 35.7% | RPMI-8226 leukemia 20.2% | OVCAR-8 ovarian 27.8% | OVCAR-5 ovarian 98.4% | OVCAR-4 ovarian 48.8% | IGROV1 ovarian 16.3% | OVCAR-3 ovarian 61.2% | HS 578T breast 47.4% | NCI/ADR-RES ovarian 49.8%

COc1cc(CCNc2cnc3cc(N)cc(N)c3n2)cc(OC)c1
active: CCRF-CEM leukemia -52.5% | MOLT-4 leukemia 5.61%
inactive: SK-MEL-2 melanoma 104% | EKVX NSCLC 123% | SN12C renal 107% | UO-31 renal 90.9% | TK-10 renal 116% | ACHN renal 106% | CAKI-1 renal 129% | A498 renal 107% | RPMI-8226 leukemia 86% | OVCAR-8 ovarian 98.6% | OVCAR-5 ovarian 92.3% | OVCAR-4 ovarian 93.8% | SK-OV-3 ovarian 168% | IGROV1 ovarian 103% | OVCAR-3 ovarian 92.6% | HS 578T breast 132% | NCI/ADR-RES ovarian 105%

C/C=C(/C)C(=O)OC1C=C(CO)C(=O)C(OC(=O)C2(C)OC2C)C1C(C)C (configuration not stated)
active: SK-MEL-2 melanoma -49.7% | EKVX NSCLC -11.8% | SN12C renal -44.4% | UO-31 renal -96.3% | TK-10 renal -31.8% | ACHN renal -96.8% | CAKI-1 renal -23.6% | A498 renal 1.46% | CCRF-CEM leukemia 1.28% | MOLT-4 leukemia -3.66% | RPMI-8226 leukemia -37.4% | OVCAR-8 ovarian 4.08% | OVCAR-5 ovarian -40% | IGROV1 ovarian -31.2% | OVCAR-3 ovarian -46.9% | NCI/ADR-RES ovarian 6.41%
inactive: OVCAR-4 ovarian 13.6% | SK-OV-3 ovarian 44.3% | HS 578T breast 30.9%

C/C=C(/C)C(=O)OC1C=C(CO)C(=O)C(OC(=O)C(C)(O)C(C)Cl)C1C(C)C (configuration not stated)
active: SK-MEL-2 melanoma -23.5% | EKVX NSCLC -15% | SN12C renal -35.4% | UO-31 renal -96.5% | TK-10 renal -17.4% | ACHN renal -96.7% | CAKI-1 renal -44.5% | A498 renal -74.6% | CCRF-CEM leukemia 1.18% | MOLT-4 leukemia 0.566% | RPMI-8226 leukemia -33.5% | OVCAR-8 ovarian 3.78% | OVCAR-5 ovarian -43.2% | IGROV1 ovarian -29.7% | OVCAR-3 ovarian -41.4% | NCI/ADR-RES ovarian 9.46%
inactive: OVCAR-4 ovarian 14.1% | SK-OV-3 ovarian 35.8% | HS 578T breast 30.7%

O=C(/C=C/c1cccc(O)c1)c1cccc(-n2cc(-c3ccc(Cl)cc3)[nH]c2=O)c1
active: SK-MEL-2 melanoma -45.5% | EKVX NSCLC 1.79% | SN12C renal -47% | UO-31 renal -78.3% | TK-10 renal 0.394% | ACHN renal -80.6% | CAKI-1 renal -53.9% | CCRF-CEM leukemia -4.75% | MOLT-4 leukemia -29% | RPMI-8226 leukemia -53.2% | OVCAR-8 ovarian -2.92% | OVCAR-5 ovarian -47.3% | IGROV1 ovarian -42.9% | OVCAR-3 ovarian -79.7% | HS 578T breast -48.4% | NCI/ADR-RES ovarian 3.39%
inactive: A498 renal 61.7% | OVCAR-4 ovarian 10.4% | SK-OV-3 ovarian 37.7%

CSC1=Nc2c(c(C)c(-c3ccccc3)n2CCCCl)C2=NC(=O)CN12
inactive: SK-MEL-2 melanoma 75.4% | EKVX NSCLC 54.2% | SN12C renal 86.3% | UO-31 renal 57.2% | TK-10 renal 105% | ACHN renal 88.3% | CAKI-1 renal 57.7% | A498 renal 46.9% | CCRF-CEM leukemia 51.9% | MOLT-4 leukemia 50.6% | RPMI-8226 leukemia 50.5% | OVCAR-8 ovarian 88.4% | OVCAR-5 ovarian 86.2% | OVCAR-4 ovarian 75.5% | SK-OV-3 ovarian 87.5% | IGROV1 ovarian 47.9% | OVCAR-3 ovarian 85.2% | HS 578T breast 84.6% | NCI/ADR-RES ovarian 58%

Brc1ccc(-c2nc3ccccc3s2)cc1
inactive: SK-MEL-2 melanoma 105% | EKVX NSCLC 75.4% | SN12C renal 95% | UO-31 renal 59.5% | TK-10 renal 142% | ACHN renal 92% | CAKI-1 renal 73.4% | A498 renal 77.2% | CCRF-CEM leukemia 95.5% | MOLT-4 leukemia 88.1% | RPMI-8226 leukemia 94.4% | OVCAR-8 ovarian 106% | OVCAR-5 ovarian 90.9% | OVCAR-4 ovarian 93.5% | SK-OV-3 ovarian 91.8% | IGROV1 ovarian 73.9% | OVCAR-3 ovarian 99% | HS 578T breast 89.6% | NCI/ADR-RES ovarian 99.3%

CC(C)(C)OC(=O)N1C/C(=C\c2ccccc2)C(=O)/C(=C/c2ccccc2)C1
inactive: SK-MEL-2 melanoma 94.2% | EKVX NSCLC 97.7% | SN12C renal 93.5% | UO-31 renal 71.9% | TK-10 renal 102% | ACHN renal 106% | CAKI-1 renal 84.8% | A498 renal 101% | CCRF-CEM leukemia 76.4% | MOLT-4 leukemia 71.8% | RPMI-8226 leukemia 31% | OVCAR-8 ovarian 96.5% | OVCAR-5 ovarian 86.5% | OVCAR-4 ovarian 97.9% | SK-OV-3 ovarian 95.2% | IGROV1 ovarian 95.5% | OVCAR-3 ovarian 103% | HS 578T breast 102% | NCI/ADR-RES ovarian 98.9%

CCn1cc(C(=O)O)c(=O)c2cc(F)c(N3CCN(S(=O)(=O)c4ccc(Cl)cc4)CC3)cc21
active: A498 renal -6.18% | CCRF-CEM leukemia -0.845% | IGROV1 ovarian 9.37%
inactive: SK-MEL-2 melanoma 43.8% | EKVX NSCLC 78.1% | SN12C renal 11.6% | UO-31 renal 51.1% | TK-10 renal 53.6% | ACHN renal 28.7% | CAKI-1 renal 43.6% | MOLT-4 leukemia 23.6% | RPMI-8226 leukemia 13.4% | OVCAR-8 ovarian 12.6% | OVCAR-5 ovarian 51.9% | OVCAR-4 ovarian 37.7% | SK-OV-3 ovarian 40.8% | OVCAR-3 ovarian 28.2% | HS 578T breast 18.9% | NCI/ADR-RES ovarian 68.7%

COc1ccccc1C(=O)Nc1cccc(-c2cc(=O)c3c(OC)c(OC)c(OC)cc3o2)c1
active: RPMI-8226 leukemia 6.75%
inactive: SK-MEL-2 melanoma 31.1% | EKVX NSCLC 61.7% | SN12C renal 41% | UO-31 renal 15.3% | TK-10 renal 53.4% | ACHN renal 43% | CAKI-1 renal 65.1% | A498 renal 44.9% | CCRF-CEM leukemia 16% | MOLT-4 leukemia 28.8% | OVCAR-8 ovarian 38.7% | OVCAR-5 ovarian 81.2% | OVCAR-4 ovarian 59.1% | SK-OV-3 ovarian 100% | IGROV1 ovarian 42.9% | OVCAR-3 ovarian 51.3% | HS 578T breast 23.6% | NCI/ADR-RES ovarian 58.3%

Cc1ncc(C(=O)Nc2ccc(CN3CCN(C)CC3)c(C(F)(F)F)c2)cc1C#Cc1c(N)ncc2ccccc12
active: SK-MEL-2 melanoma -76.9% | EKVX NSCLC -89.5% | SN12C renal -99.1% | UO-31 renal -99.1% | TK-10 renal -99.4% | ACHN renal -100% | CAKI-1 renal 2.22% | A498 renal -98% | CCRF-CEM leukemia -48.3% | MOLT-4 leukemia -67.6% | RPMI-8226 leukemia -47.5% | OVCAR-8 ovarian -85.7% | OVCAR-5 ovarian -92.6% | OVCAR-4 ovarian -58.8% | SK-OV-3 ovarian -2.88% | IGROV1 ovarian -77.1% | OVCAR-3 ovarian -68.9% | HS 578T breast -25.5% | NCI/ADR-RES ovarian -70%

CN1CCN(Cc2ccc(NC(=O)c3ccc(C#Cc4c(N)ncc5ccc(F)cc45)cc3)cc2C(F)(F)F)CC1
inactive: CAKI-1 renal 42.7% | A498 renal 77.9% | SK-OV-3 ovarian 64% | HS 578T breast 29.9%
active: SK-MEL-2 melanoma -40.3% | EKVX NSCLC -59.1% | SN12C renal -71.3% | UO-31 renal -56.8% | TK-10 renal -42.2% | ACHN renal -92.6% | CCRF-CEM leukemia -40.2% | MOLT-4 leukemia -55.2% | RPMI-8226 leukemia -43.3% | OVCAR-8 ovarian -28.4% | OVCAR-5 ovarian -52.8% | OVCAR-4 ovarian -19.9% | IGROV1 ovarian -50.6% | OVCAR-3 ovarian -25.9% | NCI/ADR-RES ovarian -12.3%
